# PfHsp90 yeast 2: inhibits growth of yeast expressing Plasmodium falciparum Hsp90. inhibition, % at 9.4 µM. S. cerevisiae expressing PfHsp90, BacTiter-Glo ATP, 48 h; yeast lacking PDR1 and PDR3 efflux regulators. 310,000 tested, 0.32% active;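 active = every replicate shows inhibition above about 80%, whatever the replicate mean, limit read from the data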
# TIM10 inh: TIM10 yeast growth inhibition. S. cerevisiae TIM10 strain growth, BacTiter-Glo luminescence, 24 h. inhibition, % at 10 µM. 330,000 tested, 1.4% active. AID 463195;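 active = inhibition of 40% or more at the single tested concentration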;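 note: wild-type TIM10 isogenic control strain grown at permissive 25 °C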
# tim23-1 inh: inhibits growth of tim23-1 mutant yeast | S. cerevisiae tim23-1 growth, BacTiter-Glo luminescence, 24 h | inhibition, % at 20 µM | 330,000 tested, 1.3% active;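 active = growth inhibition of the mutant yeast at or above 50%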;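 note: temperature-sensitive mutant grown at 25 °C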
# tim10-1 inh: inhibits growth of tim10-1 mutant yeast; 330,000 tested, 2.2% active; inhibition, % at 20 µM; S. cerevisiae tim10-1 ts strain growth, BacTiter-Glo, 24 h; AID 463190;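 active = inhibition of at least 40%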;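 note: mutant grown at 25 °C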
# NALP3 yeast inh: inhibitors of NALP3 inflammasome in yeast | Yeast reconstituted NLRP3/ASC/caspase-1, beta-gal luminescence, 24 h | inhibition, % at 10 µM | 330,000 tested, 0.39% active | AID 2825;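 active = inhibition of 50% or more; inactive = inhibition below 50%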
# TIM10 conf: TIM10 yeast growth inhibition, confirmed; shares compounds with TIM10 inh; S. cerevisiae tim10 strain growth, BacTiter-Glo luminescence, 24 h; inhibition, % at 10 µM; 4,600 tested, 63% active; AID 463215;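 active = inhibition of yeast growth at or above a set limit in either of two replicates at 10 µM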; note: this counterscreen used the strain with wild-type TIM10
# tim23-1 confirm: confirmation of tim23-1 mutant yeast growth inhibitors. shares compounds with tim23-1 inh. S. cerevisiae tim23-1 growth, BacTiter-Glo luminescence, 24 h. AID 463218. 4,400 tested, 83% active. inhibition, % at 20 µM;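 active = inhibition above about 39% in either of two replicate wells at 20 µM, limit read from the data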;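 note: temperature-sensitive tim23-1 mutant grown at 25 °C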
# Hits are given with their value; - = inactive; . = not tested or not shown. A selection: hits, their analogues and other compounds. The true share with any hit is near 3.7%.
SMILES,PfHsp90 yeast 2,TIM10 inh,tim23-1 inh,tim10-1 inh,NALP3 yeast inh,TIM10 conf,tim23-1 confirm
Cc1nc(-c2cccc(S(=O)(=O)N3CC(C)OC(C)C3)c2)cs1 (stereo not drawn),-,-,-,-,-,.,.
CC1=NN(c2ccc(C(=O)O)cc2)C(=O)/C1=C/c1ccc(-c2ccccc2F)o1,-,43,62,-,-,-,39
CCC(C)(C)NC(=O)CN(Cc1ccco1)C(=O)CCC(=O)Nc1nccs1,-,-,-,-,-,.,.
CCOC(=O)c1cnc2c(C)c(Cl)ccc2c1NCCCN1CCOCC1,-,65,51,-,-,60,41
Cc1ccc(NC(=O)ON=C2CCCC2)cc1,-,54,53,-,-,68,47
Cc1cccc(N2CCN(S(=O)(=O)c3ccc4c(c3)NC(=O)CS4)CC2)c1C,-,40,63,-,-,36,-
Cc1cccc(C(=O)NC(=S)NCc2ccccc2)c1,-,-,-,-,-,.,.
CNc1oc(-c2ccco2)nc1C#N,-,-,-,-,-,.,.
Cc1ccc2nc(-c3ccccc3N)[nH]c2c1,-,44,67,-,-,-,-
NC(=O)COc1cccc2cccnc12,.,-,-,-,-,.,.
CCc1ccc(-c2cc(C(=O)N3N=C(C(F)F)CC3(O)C(F)F)c3ccccc3n2)cc1 (stereo not drawn),111,48,54,-,-,-,-
Cc1ccc(C(=O)/C=C/c2ccccc2[N+](=O)[O-])cc1,-,50,59,-,-,38,62
CCCOc1ccc(CSc2nc3ccccc3[nH]2)cc1,.,47,64,-,-,36,49
CC(C)c1ccc(NC(=O)N2CCc3ccccc3C2)cc1,-,45,52,-,-,31,50
COc1ccc(NC(=O)c2c(C(F)(F)F)nn(C)c2SCc2ccccc2Cl)cc1,-,-,-,-,-,.,.
COc1ccc(N=N/C(=C\O)C(=O)c2cccs2)cc1,-,55,76,-,-,58,65
O=Cc1cn(-c2ccccc2)nc1-c1ccncc1,.,47,56,-,-,38,47
O=Cc1ccc(OCCCOc2cccc3cccnc23)cc1,-,-,-,-,-,.,.
CN1CCN(c2nc(-c3ccncc3)nc3ccccc23)CC1,-,-,-,-,-,.,.
Cc1cccc(C)c1NC(=O)/C(C#N)=C/c1ccsc1,-,44,62,-,-,37,57
O=C(Nc1nccs1)c1cc2c(s1)CCCCC2,-,46,58,-,-,59,65
CC(=O)Nc1sc2c(c1-c1nc3ccccc3s1)CCN(C(C)C)C2,-,66,54,-,-,63,60
CCc1ccc(C(=O)OCC(=O)NCCNC(=O)COC(=O)c2ccc(CC)cc2)cc1,-,-,-,-,-,.,.
Cc1ccc(S(=O)(=O)NCC2(c3ccccc3)CCN(C)CC2)cc1,-,-,-,-,-,.,.
Cc1ccc(S(=O)(=O)Nc2cccc3cccnc23)c([N+](=O)[O-])c1,.,46,52,-,-,35,53
SMILES,PfHsp90 yeast 2,TIM10 inh,tim23-1 inh,tim10-1 inh,NALP3 yeast inh,TIM10 conf,tim23-1 confirm
O=C(CC(=O)c1ccccc1)Nc1ccc([N+](=O)[O-])cc1,-,.,.,.,.,.,.
Cc1ccc(C(=O)Nc2ccc3nc(C)sc3c2)s1,-,-,-,-,-,.,.
O=C(c1ccc(Cl)cc1)C(CN1CCCCC1)c1ccccc1 (stereo not drawn),-,58,62,-,-,63,-
O=C(Nc1ccc2c(c1)OCCO2)c1ccc(Br)s1,-,.,.,.,.,.,.
COc1cccc(-c2sc3ccc(OC)cc3c2C#CC2(O)CCCCC2)c1,-,-,-,-,-,.,.
Cc1ccc(C)c(C(=O)Nc2cc(C)nn2-c2nc(C)cc(C)n2)c1,-,43,54,-,-,43,48
Cn1c(CSc2nc3ccccc3s2)nc2ccccc21,-,46,58,-,-,43,65
COc1cccc(/C=N/Nc2ncnc3scc(-c4ccccc4)c23)c1O,100,54,59,-,-,67,60
COc1ccc(CC2CC(=O)N(c3ccc(C)cc3)C2=O)cc1 (stereo not drawn),-,-,-,-,-,.,.
CCc1ccc(/C=N/n2c(COc3ccccc3)n[nH]c2=S)cc1,-,44,61,-,-,42,-
CC(NC(=O)c1ccc(S(=O)(=O)Nc2ccccc2Cl)cc1)c1ccncc1 (stereo not drawn),-,-,-,-,-,.,.
CNc1ccc(C(=O)OCC(=O)Nc2ccnn2C(C)C)cc1[N+](=O)[O-],-,-,-,-,-,.,.

# High-throughput results (PubChem)
